Source: PubChem BioAssay AID602250 (The Scripps Research Institute Molecular Screening Center, 2012)
Screen size: about 360,000 compounds; about 2,200 (0.61%) were called active.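 Rule for the calls: active = inhibition above a per-plate cutoff, the plate's mean sample inhibition plus 3 SD (cut at about 24% in these data); inactive = the rest.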 The full list was thinned out, with actives kept by preference.

Assay: calcium signal blockers in parental CHO-K1 cells – cell-based, Fluo-8 calcium fluorescence, full deck, 1536-well, counter-screen for M1 antagonist project, primary screen (AID 602250);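 note: 0% = DMSO plus EC80 ATP and 100% = DMSO alone without ATP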
Settings: ATP-induced calcium, Fluo-8 fluorescence, at 3 µM, hits give high values

Row | Compound | inhibition
1 | Cc1sc(NC(=O)C2=COCCO2)c(C#N)c1C | -16.8% (inactive)
2 | O=C(Nc1ccccc1)Nc1nnc(COc2ccccc2F)s1 | 7.01% (inactive)
3 | COc1ccc(NS(=O)(=O)c2ccc(Oc3c(C#N)cccc3C#N)cc2)cc1 | 49.1% (active)
4 | CCCCC(=O)N1CC2(C)CN(C(=O)CCCC)CC(C)(C1)C2=O | -5.12% (inactive)
5 | CCN1CCN(C2CCCCC2NS(=O)(=O)c2ccc(Cl)cc2)CC1 (stereo not given) | -7.77% (inactive)
6 | Clc1cc(NC2CCCCC2)ncn1 | 0.49% (inactive)
7 | Cn1c(=O)c2c(SCC(=O)N3CCOCC3)nc(C3CC3)nc2n(C)c1=O | -6.78% (inactive)
8 | COc1cc([N+](=O)[O-])ccc1NC(=O)COC(=O)CCOc1ccc(C)cc1 | -5.41% (inactive)
9 | COc1cc(O)c2c(=O)c3c(O)c(O)ccc3oc2c1OC | -9.49% (inactive)
10 | CN(C)c1ccc(/C=C2\NC(=S)N(Cc3ccccc3)C2=O)cc1 | 53.4% (active)
11 | O=C(CCS(=O)(=O)Cc1ccccc1)Nc1ccc2c(c1)OCCO2 | -8.23% (inactive)
12 | CCOC(=O)N/N=C1\CC(C)S(=O)(=O)c2ccc(Cl)cc21 (stereo not given) | -8.64% (inactive)
13 | N#CC1(Nc2ccc3c4c(cccc24)CC3)CCCCC1 | 35.7% (active)
14 | CCSc1ncnc2c(C#N)c3n(c12)CCCCC3 | 40.4% (active)
15 | COc1ccc(S(=O)(=O)Nc2ccc3oc(C)c(C(C)=O)c3c2)cc1 | 9.32% (inactive)
16 | CN1CCc2c(sc3c2c(NCc2ccco2)nc2nnnn23)C1 | -19.9% (inactive)
17 | O=C(CC1Sc2ccccc2NC1=O)NNc1ccc(Cl)c(Cl)c1 (stereo not given) | -13.4% (inactive)
18 | CS(=O)(=O)N1CCc2cc(C(=O)Nc3ccccc3Br)ccc21 | 25.4% (active)
19 | COc1ccc(N2CCN(C(=O)CNC(=O)c3ccc(C(C)(C)C)cc3)CC2)cc1 | 9.5% (inactive)
20 | COC(=O)c1ccccc1NC(=O)CN(Cc1ccc(Cl)cc1)S(C)(=O)=O | -17.4% (inactive)
21 | CSc1nsc(SCC(=O)Nc2cc(C(=O)O)ccc2C)n1 | -5.18% (inactive)
22 | O=C(N/N=C/c1ccc(OC(=O)c2ccccc2Cl)cc1)c1ccc(O)cc1 | 24.1% (active)
23 | CC(C)C1C(=O)N(Cc2cn(CCC3OCCO3)nn2)CCS(=O)(=O)N1Cc1ccc(-c2ccccc2C(F)(F)F)cc1 (stereo not given) | -1.16% (inactive)
24 | COc1ccc(NC(=O)C(NC(C)=O)C(=O)NCc2ccccc2Cl)cc1 (stereo not given) | 1.86% (inactive)

Row | Compound | inhibition
25 | CC(C)(C)n1nc2c(c1NC(=O)c1cc3ccccc3o1)CSC2 | -14.9% (inactive)
26 | O/N=C(\C[n+]1ccccc1)c1ccc(Br)cc1 | -7.88% (inactive)
27 | Cc1cc(S(=O)(=O)NCC(C)C)ccc1OCC(=O)NC1CC1 | 7.62% (inactive)
28 | COc1ccc(Cl)cc1NC(=O)Cn1nc(-c2ccc(C)cc2)n(C)c1=S | -1.73% (inactive)
29 | CCc1ccccc1NC(=O)c1ccc2c(c1)CCN2S(C)(=O)=O | 4.89% (inactive)
30 | COc1cccc(CNC(=O)CCC2CCCN(C(=O)c3cc(C)[nH]n3)C2)c1 (stereo not given) | -15.8% (inactive)
31 | Cc1nc(CN(C)C(=O)CC2C(=O)NCCN2Cc2ccc(F)cc2)cs1 (stereo not given) | -6.22% (inactive)
32 | O=C(NCCCN1CCOCC1)c1cc(-c2ccc(Cl)cc2)on1 | -8.77% (inactive)
33 | OCCc1ccc(NCCc2ccco2)cc1 | 29.2% (active)
34 | Cc1csc(NC(=O)C2CCCN2C(=O)OCC(C)C)n1 (stereo not given) | 17% (inactive)
35 | COc1ccc(OC)c(Nc2nc3ccccc3n3cnnc23)c1 | -12.2% (inactive)
36 | O=C(COC(=O)CCCSc1nc2ccccc2[nH]1)Nc1ccc(Oc2ccccc2)cc1 | 0.31% (inactive)
37 | COc1cc(Cl)ccc1OCc1cc(C(=O)N2CC[C@@H]3CCCC[C@H]3C2)no1 | 30.9% (active)
38 | CCNC(=S)NCC | -17.7% (inactive)
39 | CCOc1ccccc1NC(=S)NC(=O)CCc1ccccc1 | -6.79% (inactive)
40 | CC(C)N1CCc2c(sc(NC(=O)Cc3ccccc3)c2C#N)C1 | 24.7% (active)
41 | COC(=O)Cc1c(O)ccn(Cc2cccc(C(F)(F)F)c2)c1=O | -6.45% (inactive)
42 | Cc1cc(NC(=O)Nc2c[nH]c(=O)[nH]c2=O)ccc1Br | -4.71% (inactive)
43 | COC(=O)Cc1ccc(NC(=S)NCc2ccco2)cc1 | 2.26% (inactive)
44 | CSc1nsc(NC(=O)Nc2ccccc2)n1 | 28.2% (active)
45 | Cc1nn(-c2ccccc2)c(C)c1/C=N/NC(=O)CSc1nc2ccccc2c(=O)n1-c1ccccc1 | 14.8% (inactive)
46 | COc1ccc(F)cc1C(=O)C1CCCN(C(=O)CCc2ccccn2)C1 (stereo not given) | 4.6% (inactive)
47 | COC(=O)C1=C(C(=O)OC)C2(OC1c1ccc(Br)cc1)C(=O)c1ccccc1C2=O (stereo not given) | -3.96% (inactive)
48 | COc1ccc(-c2cc(C(=O)N(C)Cc3ccc(OC)c(OC)c3OC)c3ccccc3n2)cc1OC | 26.8% (active)

Row | Compound | inhibition
49 | N/C(=N\OC(=O)Cc1ccccc1[N+](=O)[O-])c1ccc(Br)cc1 | -3.46% (inactive)
50 | O=C(CN(c1ccc2c(c1)OCCO2)S(=O)(=O)c1ccccc1)Nc1ccc2c(c1)OCO2 | 30.7% (active)
51 | COc1cc(-c2nnc(NC(=O)CS(=O)(=O)c3ccc(Cl)cc3)o2)cc(OC)c1OC | 12.6% (inactive)
52 | Cc1ccc(NC(=O)CN(C)CC(=O)Nc2cccc(F)c2)cc1[N+](=O)[O-] | 26.1% (active)
53 | COc1ccc(C(=O)NC2CC(C)(C)Cc3c2cnn3-c2ccccc2C)o1 (stereo not given) | -6.41% (inactive)
54 | CCOC(=O)C1CCN(C(=O)c2ccc3c(=O)n4nc(Nc5ccccc5CC)sc4nc3c2)CC1 | -9.89% (inactive)
55 | O=C(Nc1ccc(OCCO)cc1)c1csc([C@H]2C[C@H](O)[C@@H](CO)O2)n1 | 25.4% (active)
56 | Cc1ccc(NC(=O)Nc2ccc3oc(C)nc3c2)cc1 | -8.85% (inactive)
57 | COc1cc(/C=C(\C#N)C(=O)Nc2ccc3ccccc3c2)c([N+](=O)[O-])cc1OC | 0.2% (inactive)
58 | N/C(=N\OC(=O)N1c2ccccc2Sc2ccccc21)c1ccc(Br)cc1 | -4.6% (inactive)
59 | CC(=O)c1ccc(NC(=O)C2CCCN2S(=O)(=O)c2cccs2)cc1 (stereo not given) | 24% (active)
60 | COc1ccc(C(=O)NCCCN2CCOCC2)cc1Br | 8.25% (inactive)
61 | O=C(NCCCO)c1cc2c([nH]c3ccccc32)c(-c2ccc(F)cc2)n1 | -6.07% (inactive)
62 | Cc1ccc(OCc2cc(C(=O)N(C)CCn3ccnc3C)no2)cc1C | -1.34% (inactive)
63 | Cc1ccccc1C(=O)NCCN=C1NS(=O)(=O)c2ccccc21 | 27.1% (active)
64 | COc1cc(OC)cc(C(=O)NC(=S)N2CCN(c3ccc(C(F)(F)F)cc3[N+](=O)[O-])CC2)c1 | 5.86% (inactive)
65 | CC1(C)CC(=O)C(N=Nc2c(F)cccc2F)=C(O)C1 | -15.2% (inactive)
66 | C#CCNC(=O)C[C@@H]1C[C@@]2(C(=O)OCC)CCCC=C2N(Cc2ccco2)C1=O | -0.85% (inactive)
67 | Cc1n[nH]c(=O)c2c(NC(=O)CSc3cc(Cl)ccc3Cl)oc(C)c12 | -14.8% (inactive)
68 | CCN1/C(=C\c2ccc3ccccc3[n+]2CC)Sc2cc(C)ccc21 | 47.2% (active)
69 | CCCCn1c(=S)[nH]c2cc(S(=O)(=O)N3CCCCC3)ccc21 | -12.6% (inactive)
70 | Cc1noc(C)c1S(=O)(=O)Nc1cc(C(F)(F)F)ccc1N1CCOCC1 | 3.45% (inactive)
71 | O=C(CSc1nnnn1-c1ccc2c(c1)CCC2)Nc1ccc2c(c1)OCCO2 | 16.9% (inactive)
72 | Cc1cccn2c(=O)c(/C=C(\C#N)S(=O)(=O)c3ccc(Cl)cc3)c(N3CCC(C(N)=O)CC3)nc12 | -14.1% (inactive)

Row | Compound | inhibition
73 | O=C(NNC(=S)NCc1ccccc1)c1ccc(OC(F)F)cc1 | -9.25% (inactive)
74 | Cc1ccc(S(=O)(=O)N2CCN(C(=O)c3cccs3)CC2)cc1 | -9.88% (inactive)
75 | Cc1c(C)n(Cc2ccc(Cl)cc2)c2ccc(C(=O)NCCCN3CCOCC3)cc12 | 31.3% (active)
76 | CCN(CC(=O)Nc1ccc2c(c1)OCO2)S(=O)(=O)c1ccccc1 | -6.57% (inactive)
77 | Cc1cccc(CSc2nnc(C)c(=O)n2N)c1 | -7.07% (inactive)
78 | CC1=C(C(=O)NC2CC(C)(C)Cc3c2cnn3-c2ccc(C)cc2)OCCO1 (stereo not given) | -1.6% (inactive)
79 | CCOC(=O)C1=CC[C@@H](c2ccccc2)N(S(=O)(=O)c2ccc(C)cc2)[C@H]1c1ccc(CC)cc1 | 11.1% (inactive)
80 | CCOc1ccc(NC(=S)N2CCC(N(C)CC3CCCO3)CC2)cc1 (stereo not given) | -7.23% (inactive)
81 | Nc1cccc(S(=O)(=O)Nc2ccc(SC(F)F)cc2)c1 | 12.1% (inactive)
82 | Cc1cccc(S(=O)(=O)N(C)C[C@@H]2OCc3cnnn3CCCC(=O)N([C@H](C)CO)C[C@@H]2C)c1 | 1.2% (inactive)
83 | O=C(C1CCCO1)N1CCN(S(=O)(=O)c2ccc(Br)cc2)CC1 (stereo not given) | 5.99% (inactive)
84 | COc1ccc(C(=O)OCC(=O)Nc2cccc(C(C)=O)c2)cc1OC | -4.37% (inactive)
85 | Nc1c(N(Cc2ccco2)C(=O)c2cccc(F)c2)c(=O)[nH]c(=O)n1Cc1ccccc1 | 0.73% (inactive)
86 | CCOC1CCCCC1NS(=O)(=O)c1ccc(Cl)cc1 (stereo not given) | 38.7% (active)
87 | CC(=O)c1ccccc1NC(=O)CC1(CC(=O)O)CCCCC1 | -2.82% (inactive)
88 | Cn1c(NCc2cccnc2)nc2cc(-c3ccc(F)cc3)sc2c1=O | -2.34% (inactive)
89 | Cc1cccn2c(=O)c3cc(C(=O)NCCN4CCOCC4)c(=N)n(Cc4cccnc4)c3nc12 | 6.02% (inactive)
90 | Cc1ccc2nc(NC(=O)CSc3nc(=O)n(CCCN(C)C)c4c3CCC4)sc2c1 | -19.7% (inactive)
91 | Cc1cc(NCc2ccco2)n2c(nc3ccccc32)c1C#N | -0.52% (inactive)
92 | CCSc1nc2c(c(=O)[nH]1)C(c1cccnc1)C(C(=O)OC(C)C)=C(C)N2 (stereo not given) | 25.5% (active)
93 | O=C(NCC1CCCO1)c1cc2c([nH]c3ccccc32)c(-c2ccc(F)cc2)n1 (stereo not given) | 31.3% (active)
94 | O[C@H]1C[C@H](c2ccc(Cl)cc2)N(Cc2cccs2)C[C@@H]1n1cc(C2CC2)nn1 | -27.1% (inactive)
95 | CSc1ccccc1NC(=O)c1ccc2c(c1)CCN2S(C)(=O)=O | -14.8% (inactive)
